# Measurements reported in ChEMBL document CHEMBL3988442, “University of Dundee, Small-Polar-MMV Screening Library” (2021).
# Out of some 48,000 compounds screened, about 13,000 (27%) showed an effect of 50% or more. Some of the results follow.
# Tested on: Wolbachia pipientis
# Assay: Anti-Wolbachia Cell-Based Screen
# Format: functional
# Set-up: scale not given: in the data most compounds retested in dose-response had high values
# Conditions: 5 µM
row,Compound,Percent Effect
1,CCc1ncc(C(=O)N2CCN(c3cnn(C)c(=O)c3)CC2)cn1,-4.796%
2,CCc1cnc(CN(C)C2CCN(CCn3cc(C#N)cn3)C2)o1 (configuration not stated),85.15%
3,CCS(=O)(=O)N1C[C@H]2CN(Cc3cccc(C)c3)C(=O)[C@H]2C1,103%
4,O=C1CC(c2ccc3c(c2)OCO3)c2cn[nH]c2N1 (configuration not stated),104.3%
5,O=C(CCNc1ncc2c(n1)CCN2c1ccccc1)N1CCCC1,15.12%
6,Cc1ccc2c(c1)[C@@H](CC(=O)N1CCN(C)CC1)CCO2,86.47%
7,O=C(Nc1nncs1)N1CCCN(C2CCCC2)CC1,-1.803%
8,Cn1ccnc1CN1CCN(Cc2ccncc2)[C@@H]2CS(=O)(=O)C[C@@H]21,120.1%
9,COCCn1ccnc1C1CCCN(C(=O)c2cc(F)cc(F)c2)C1 (configuration not stated),83.8%
10,Cc1cc(C)n2cc(CN3CCCC3Cn3nc(C)nc3C)nc2n1 (configuration not stated),-6.959%
11,COc1cccc([S+]([O-])CC(=O)NCc2cc(F)cc(F)c2)c1 (configuration not stated),-14.98%
12,Cc1cc(C)n(CC2CN(CCOc3cccc(F)c3)CCO2)n1 (configuration not stated),-4.27%
13,Cc1cc(C)c(CNC(=O)N(C)Cc2sccc2C)c(=O)[nH]1,-0.6521%
14,CCc1nnc(C2Cc3ccccc3CN2Cc2nc(C3CC3)no2)o1 (configuration not stated),-3.635%
15,O=C(CCc1cc2n(n1)CCCN(CCc1ccccc1)C2)NC1CC1,113.2%
16,Cn1cc(C(=O)N[C@@H]2CN(Cc3cccnc3)[C@@H]3CCCO[C@@H]32)cn1.O=C(O)C(F)(F)F.O=C(O)C(F)(F)F,-2.49%
17,COCC(=O)NCc1nn(CCN2CCCC2)c(=O)c2ccccc12,112.1%
18,COCCn1c2c(ccc1=O)CC(NCc1cccnc1OC)CC2.O=C(O)C(F)(F)F.O=C(O)C(F)(F)F (configuration not stated),97.75%
19,CC(C)c1nnsc1CN1CCc2[nH]nc(-c3ccc(F)c(F)c3)c2C1,-14.43%
20,O=C([C@@H]1COC[C@H]2CN(C3CCCCC3)C[C@H]21)N1CCOCC1,-4.013%
21,O=C(Nc1nncs1)c1ccc(-n2cnnn2)cc1,-0.9565%
22,CC1=Nc2c(c(=O)[nH]n2C2CCCC2)C(c2cccnc2)S1 (configuration not stated),106.9%
23,CN1CCOC(CNCc2cccc(OCc3ccccn3)c2)C1 (configuration not stated),-19.83%

row,Compound,Percent Effect
1,CCn1cc(CN2CCCN(C(=O)CCN3CCCC3=O)CC2)cn1,112.3%
2,Cc1cnc2c(S(=O)(=O)NCC3CCS(=O)(=O)C3)cccc2c1 (configuration not stated),-2.686%
3,N#Cc1ccnc(N2CCN(CC(O)c3cc(F)ccc3F)CC2)c1 (configuration not stated),-0.2819%
4,Cc1c(NC(C)C(C)C)cccc1C(=O)NCc1cnn(C)c1 (configuration not stated),6.886%
5,c1ccc(Cn2ccnc2CN2CCCC2c2noc(C3CC3)n2)cc1 (configuration not stated),9.89%
6,Cc1cc(C)c(OCC(=O)NS(=O)(=O)c2c(C)noc2C)c(C)c1,0.8796%
7,Cc1ccc(OCCC(=O)NCCCN2CCCC2=O)c(C)c1,-5.078%
8,COc1ccccc1NCC(=O)NCc1ccc(-c2ccn[nH]2)cc1,-17.15%
9,CN(C)c1ncnc2c1CCN(CC1CCOCC1)CC2.O=C(O)C(F)(F)F,-9.241%
10,CN(C)CCOCC1CN(Cc2ccsc2)Cc2ccnn2C1.O=C(O)C(F)(F)F.O=C(O)C(F)(F)F.O=C(O)C(F)(F)F (configuration not stated),-16.3%
11,N#Cc1ccccc1C(=O)N1C[C@@H](CN2CCCCCC2)[C@@H](CO)C1,-2.218%
12,Cc1n[nH]cc1CNC1(Cc2ccc(Br)cc2)CCCCC1,13.31%
13,Cc1nn(C)c2ncc(S(=O)(=O)N3CCCC(C)CC3)cc12 (configuration not stated),-7.374%
14,CN1CC[C@H]2[C@H](C[C@@H](CN3CCCC3)N2c2nccs2)C1.O=C(O)C(F)(F)F.O=C(O)C(F)(F)F.O=C(O)C(F)(F)F,105.1%
15,O=C(CCc1cccs1)N1CCCC(N2CCNC2=O)C1 (configuration not stated),103.5%
16,CN(C)c1cc(CNC(=O)c2ccc(F)cc2F)ccn1,0.296%
17,Cn1cncc1-c1nnc([C@H]2CCN(Cc3ccc(F)c(F)c3)C2)o1,-0.5491%
18,O=C(c1cccc2[nH]ncc12)N1CCCC1c1noc(C2CC2)n1 (configuration not stated),-9.191%
19,O=C(CCCn1nnc(-c2ccc(F)cc2)n1)N1CCOCC(CO)C1 (configuration not stated),-1.392%
20,CC(=O)N1CCN(C(=O)C2SCCc3sccc32)CC1 (configuration not stated),-2.542%
21,COc1c(C(=O)N2CCC(CSc3ccccc3)C2)c(C)nn1C (configuration not stated),13.6%
22,CCOC[C@@]12CCC[C@@H]1CN(C(=O)COc1ccccc1OC)C2,101.3%
23,COc1ccc(CN2CCC3(CC(C(=O)NCC(C)C)=NO3)C2)cc1 (configuration not stated),91.98%

row,Compound,Percent Effect
1,COc1cc(N2CCC(c3nccn3Cc3ccccn3)CC2)ncn1,2.703%
2,COC(C)c1noc(CN(C)c2ncc(Br)cn2)n1 (configuration not stated),13.56%
3,Cc1noc(C)c1CN1CC[C@H](OCC2CC2)[C@@H](Cc2ccccc2)C1,-6.774%
4,CCc1nc(C2CCCN2C(=O)CCc2ccc3c(c2)OCO3)no1 (configuration not stated),-10.43%
5,CN1CCC(N(C)C[C@H]2CC[C@@H](Cc3cccc(CO)c3)O2)CC1,-29.03%
6,CO[C@@H]1CO[C@@]2(CCCN(Cc3nc(C)cs3)C2)C1.O=C(O)C(F)(F)F,128.3%
7,CCc1cnc(N2CCN(Cc3ccncc3)CC2)s1,-22.29%
8,Cc1ccc(CN2CCCC3(CCCC(=O)N3C)C2)s1.O=C(O)C(F)(F)F (configuration not stated),5.855%
9,CN(C)Cc1nn(C)c2c1CCN(C(=O)c1cnccn1)C2.O=C(O)C(F)(F)F,-5.117%
10,O=C(O)c1ccnc(-c2ccnc(N3CCC(F)(F)CC3)n2)c1,-4.386%
11,O=C(O)C(F)(F)F.O=C(O)C(F)(F)F.O=C(O)C(F)(F)F.O=C(O)C(F)(F)F.c1ccc(CN2CCc3c(COCc4ccncc4)cncc3C2)nc1,100.9%
12,CC(C)[C@H]1COC(=O)N1Cc1nccn1C(C)C,-0.6769%
13,Cc1csc(C(C)(C)NCC(=O)N(C)Cc2ccc(C)o2)n1,102.3%
14,Cc1nc(C2CCCN(C(=O)c3sc(C)nc3C)C2)no1 (configuration not stated),-10.94%
15,Cc1nnc2n1CC(CNCc1nc(-c3cccs3)no1)CC2 (configuration not stated),-7.356%
16,Cc1cc(CSCc2csc(CS(C)(=O)=O)n2)no1,97.95%
17,NC[C@H]1CC[C@H](C(NC(=O)c2ccccn2)c2ccccn2)CC1 (some centres not stated),-2.81%
18,O=C(CCc1ccncc1)N1CCc2c(ncnc2N2CCOCC2)C1,-13.92%
19,Cc1n[nH]cc1CNC1(c2ccc(F)cc2)CCCC1,2.933%
20,CN(C)C(=O)N1CCCC2(CCN(Cc3ccc(Cl)c(F)c3)C2)C1 (configuration not stated),2.484%
21,CCN(CC)S(=O)(=O)c1cc(NC(=O)CCc2cscn2)ccc1C,-4.761%
22,Cc1c(C(=O)N2CCCC2c2cnn(C)c2)cnn1-c1ccccc1 (configuration not stated),112.8%
23,CC(C)CN1CCN(S(=O)(=O)c2cn(C)cn2)Cc2cccnc21.O=C(O)C(F)(F)F.O=C(O)C(F)(F)F,-3.796%

row,Compound,Percent Effect
1,O=C(CSc1ccc2c(c1)OCCO2)NS(=O)(=O)c1ccccc1,-10.89%
2,O=S(=O)(CCN1CCCCC1Cn1cncn1)c1ccccc1 (configuration not stated),104.1%
3,N#CC1COCCN1C(=O)c1ccc2cc[nH]c2c1 (configuration not stated),87.5%
4,CN(CCCc1nccn1C)C(=O)C1CCN(C(=O)C2CCCC2)CC1,-7.854%
5,COc1ccc(C(=O)N2CC(=O)N(Cc3cccs3)CC(O)C2)cc1 (configuration not stated),106.6%
6,Cc1ccc(CN(Cc2nc3c(cnn3C)c(=O)[nH]2)C2CC2)o1,96.47%
7,C[C@@H]1CN(C2(C(=O)N3CCOCC3)Cc3ccccc3C2)C[C@H](C)O1,-3.118%
8,CC(C)c1nc(-c2ccc(=O)[nH]n2)n(-c2ccc3c(c2)OCO3)n1,-26.15%
9,CC(=O)N1C[C@H]2CN(CC3CC3)C(=O)[C@H]2C1,-8.606%
10,c1ccc(-c2nc(CN3CCOC(Cn4cccn4)C3)no2)cc1 (configuration not stated),-5.165%
11,O=C(O)C(F)(F)F.O=C(c1cnccn1)N1CCN2C[C@H](OCc3ccccc3F)C[C@H]2C1,4.203%
12,O=C(CCCc1cccs1)N1CCC(N2CCNC2=O)CC1,94.13%
13,O=C(NCCCn1cccn1)C1(c2ccc(Br)cc2)CC1,-2.807%
14,Cc1nccc(CNS(=O)(=O)N2CCCC2c2ccc(C)o2)n1 (configuration not stated),-6.689%
15,Cn1cc(S(=O)(=O)NC(=O)C2(c3ccccc3)CCC2)cn1,-6.386%
16,O=C(O)C(F)(F)F.O=C(O)C(F)(F)F.O=C(c1ccsc1)N1CCOC2(CCN(Cc3cccnc3)CC2)C1,-15.45%
17,CN(C)C(=O)COCc1cncc2c1CCN(Cc1nccn1C)C2,-3.709%
18,Cc1cc(NC(=O)N(Cc2ccc(C#N)cc2)C(C)C)no1,2.443%
19,CC(C)C(C)(CNC(=O)OC(C)(C)C)NC(=O)c1cnccn1 (configuration not stated),1.478%
20,O=C(C[S+]([O-])Cc1ccc(F)cc1Cl)NC1CCCC1 (configuration not stated),9.339%
21,COCCN1CCCC2(CCN(c3ncnc(C)c3C)C2)C1=O (configuration not stated),-47.68%
22,Cc1cc(C)nc(Nc2cc(C3CCCN(C)C3)nc(C)n2)n1.O=CO (configuration not stated),-14.01%
23,NC1C=C(C(F)(F)F)NC=C1c1ccc(Cl)cc1 (configuration not stated),102.6%

row,Compound,Percent Effect
1,COC(=O)N1CCCC(C(=O)NCc2cc3cccc(OC)c3o2)C1 (configuration not stated),-3.243%
2,COc1cc(C)nc(N2CCN(C(C)c3nc(C)no3)CC2)n1 (configuration not stated),-6.748%
3,O=C(Nc1ccccc1)C1=NOC2(CCCN(C(=O)N3CCCC3)C2)C1 (configuration not stated),131.1%
4,CC1c2cc(F)ccc2CCN1C(=O)c1[nH]c(=O)[nH]c(=O)c1N (configuration not stated),103.3%
5,CCCc1cc(C(=O)N2CCCC2c2cccnc2)[nH]n1 (configuration not stated),15.07%
6,CN1[C@H]2CC[C@@H]1CN(C(=O)c1sccc1S(N)(=O)=O)CC2,-9.156%
7,N#Cc1cccc(NC2CC(=O)N(Cc3ccccc3Cl)C2)n1 (configuration not stated),-1.238%
8,CN(C)[C@@H]1CN(Cc2ccco2)C[C@@H]2CCCO[C@@H]21.O=C(O)C(F)(F)F.O=C(O)C(F)(F)F,5.089%
9,Cc1cc(C(F)F)nn1C(C)C(=O)NCc1nccn1C (configuration not stated),129.1%
10,CC1CCN(C(=O)CCN2Cc3ccccc3C[C@H]2C(N)=O)C1 (some centres not stated),-2.608%
11,Cc1nnnn1-c1ccc(CC(=O)N2CCOCC(O)C2)cc1 (configuration not stated),-21.98%
12,c1cnnc(-c2noc(CCN3CCCO3)n2)c1,93.6%
13,COc1cc2[nH]c(=O)c(CN3CCC[C@@H]3C(N)=O)cc2c(OC)c1OC,-9.081%
14,Cl.Cl.O[C@@H]1C[C@@](CNCc2ccc(Cl)cc2)(COc2cccnc2)C[C@@H]1O,-11.4%
15,CCn1ncc2c1NC(=O)C(C#N)C21CCCC1 (configuration not stated),21.97%
16,O=C1Nc2ccccc2CN(C/C=C/c2ccccc2)C12CCNC2 (configuration not stated),116.1%
17,CN(C)S(=O)(=O)N1CCC(Oc2ccccn2)CC1,-12.57%
18,NC(=O)CSCC(=O)NCC1CCCC1,107.6%
19,COC(=O)c1cccn1C1CCN(Cc2cccnc2)CC1,126.9%
20,CCN(C1CCN(C(=O)c2cccc(Cl)c2)CC1)S(C)(=O)=O,6.766%
